# Screening data as filed in PubChem BioAssay.
# ClpP mod: qHTS Assay for Activators of ClpP | ATP-dependent Clp protease proteolytic subunit (Bacillus subtilis (strain 168)), P80244 | purified B. subtilis ClpP, FRET peptide cleavage, 20 min | Potency, µM (series often up to 57.5 µM) | 340,000 tested, 1.9% active | AID 651965, 2013; active = well fitted falling curve with a large enough effect; inconclusive = small, poorly fitted or top-dose-only effect; inactive = no such curve, though single readings can be large or run the other way; note: the source files actives as falling curves though it sought activators and does not explain the sign; nearly all actives have a fitted effect of over 65% in size
#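 Purified B. subtilis ClpP, 10 microg/mL final in Tris/HCl pH8 with KCl, BSA, glycerol and Tween-20, cleaved an Abz/nitrotyrosine-quenched decapeptide. Fluorescence (ex 320, em 430) was read at 0 and 20 min at room temperature. Delta was normalized to 5.8 microM ADEP and DMSO/no-enzyme controls.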
# 12-LOX inh: inhibitors of human 12S-lipoxygenase ALOX12 | purified 12hLO, xylenol orange hydroperoxide absorbance | AID 1671190 | 580,000 tested, 1.1% active | Potency, µM (doses to about 108 µM), most hits filed as inhibitors | P18054; active = well fitted inhibition curve with a large enough effect; inconclusive = small, poorly fitted or top-dose-only effect, or another doubt; inactive = no such curve, though single readings can be large or run the other way
# Target sequence (P18054 whole entry, looked up): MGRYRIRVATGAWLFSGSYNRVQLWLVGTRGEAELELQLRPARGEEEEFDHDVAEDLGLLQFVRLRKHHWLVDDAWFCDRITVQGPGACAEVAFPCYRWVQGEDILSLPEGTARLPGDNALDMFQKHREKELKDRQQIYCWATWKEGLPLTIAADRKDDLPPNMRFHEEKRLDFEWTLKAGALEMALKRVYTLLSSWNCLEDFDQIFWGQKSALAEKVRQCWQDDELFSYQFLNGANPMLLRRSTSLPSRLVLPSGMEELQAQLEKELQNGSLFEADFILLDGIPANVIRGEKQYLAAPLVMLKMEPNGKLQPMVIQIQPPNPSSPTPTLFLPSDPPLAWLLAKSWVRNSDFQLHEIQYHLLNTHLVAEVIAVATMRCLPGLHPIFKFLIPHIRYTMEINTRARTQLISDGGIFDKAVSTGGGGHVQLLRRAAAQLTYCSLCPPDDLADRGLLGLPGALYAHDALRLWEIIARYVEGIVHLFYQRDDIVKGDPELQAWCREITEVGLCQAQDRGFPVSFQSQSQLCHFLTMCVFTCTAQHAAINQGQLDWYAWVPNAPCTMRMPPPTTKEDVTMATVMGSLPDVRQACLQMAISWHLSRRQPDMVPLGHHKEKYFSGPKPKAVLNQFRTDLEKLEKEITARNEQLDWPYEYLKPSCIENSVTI
#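 Hydroperoxide product was detected by ferrous iron/xylenol orange as the 573 to 405 nm absorbance ratio. Arachidonic acid at 40 uM (final) was turned over for 30 min at room temperature by 150 nM human 12hLO, pH 7.0 Hepes buffer, after 15 min compound preincubation.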
# KCNH2 3.1 inh: blocks the human KCNH2 3.1 channel isoform; U2OS KCNH2 3.1, thallium flux FluxOr; stronger effect = lower value; activity change, % (tested at about 1.8 µM); 340,000 tested, 0.95% active; AID 720553;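 active = maximum activity change below -70%; inconclusive = maximum activity change from -70% to -50%; inactive = maximum activity change above -50%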;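 note: thallium influx rate constant from kinetic fluorescence after stimulation buffer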
#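 Thallium flux via FluxOr fluorescence (Red40 quencher, 45 min loading) in U2OS cells virally expressing the KCNH2 3.1 isoform (1.77 x 10^8 /mL virus, overnight at 37 C). Rate constants from 2-min kinetic reads post-stimulation, normalised to positive and negative controls.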
# KCNH2 WT inh: KCNH2 (human, wildtype) channel inhibition; activity change, % at 1.84 µM; U2OS, BacMam KCNH2, thallium flux FluxOr; stronger effect = lower value; Q12809; 340,000 tested, 0.37% active;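 active = maximum activity change below -70%; inconclusive = maximum activity change between -70% and -50%; inactive = maximum activity change above -50%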
#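 U2OS cells transduced with wild-type KCNH2 virus are loaded with FluxOr dye for 45 min, and thallium flux is measured in kinetic reads before and after stimulation buffer. Rate constants are normalized to DMSO controls.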
# Chronic BCR inh: inhibitors of chronic active B-cell receptor signaling; ABC-DLBCL IkBa-CBG/CBR reporter, luminescence ratio, 4 h; Potency, µM (top dose mostly 46.1 µM), usual class: inhibitors; 340,000 tested, 0.05% active; active = well fitted inhibition curve with a large enough effect in the signal ratio, with a control signal flat, not every such curve was filed as active; inconclusive = small, poorly fitted or top-dose-only effect, or effect the other way, or a change in a side signal; the % refers to the signal ratio
#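 Concentration-response series (up to 46 uM) were applied to TMD8 dual-reporter cells for 4 h at 37C with doxycycline. Green/red ratio, after filter-overlap correction, defined %Activity; red signal alone was normalised to basal cells and zero luminescence.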
# LDHA inh: blocks human lactate dehydrogenase A; P00338; purified LDHA, NADH/diaphorase-resazurin fluorescence; stronger effect = lower value; 480,000 tested, 0.15% active; activity change, % (values are at about 110 or 230 µM); in the data active = activity change below about -30%; inconclusive = mostly about -25% to -30%
#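 Human LDH5 (2 nM) was incubated with 0.06 mM NADH and 0.2 mM pyruvate for 5 min at room temperature in Tris pH 7.4. Remaining NADH was coupled through diaphorase/resazurin, and resorufin fluorescence was read at 0 and 20 min.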
# Hits are given with their value; - = inactive; ? = inconclusive; . = no result given; ! = a repeat was not active; [ ] = remark or other dose. Shown are actives, neighbours in structure and some others; about 3% of the full set was active somewhere.
SMILES,ClpP mod,12-LOX inh,KCNH2 3.1 inh,KCNH2 WT inh,Chronic BCR inh,LDHA inh
COC(=O)Cn1c(=NC(=O)c2ccc(Cl)s2)sc2cc(F)ccc21,28.2µM,-,-,-,?,-
CC(C)CCNC(=O)CCc1c[nH]c2ccccc12,.,-,.,.,.,-
CCOC(=O)C1CCN(C(=O)Cn2c(-c3cccs3)cc3cc(Cl)ccc32)CC1,35µM,-,.,.,.,-
CC1=C(c2ccc(C(C)C)cc2)S(=O)(=O)NC1=NC(C)C12CC3CC(CC(C3)C1)C2 (stereo not given),.,?,.,.,.,-
COc1cc(/C=C2\S/C(=N/S(=O)(=O)Cc3ccccc3)NC2=O)c([N+](=O)[O-])cc1OC,-,?,-,-,-,-
COc1ccc(CCc2nnc(NC(=O)c3ccccc3)s2)cc1,.,-,.,.,.,-
Cc1cc(SCC(=O)NN2C(=O)NC3(CCCCC3)C2=O)nc2c(C)cccc12,.,-,.,.,.,-
Cc1noc(-c2nc(-c3ccc(Br)cc3)no2)n1,.,-,.,.,.,.
S=C(NCCCCCCNC(=S)Nc1cccc(Cl)c1)Nc1cccc(Cl)c1,.,15.8µM,.,.,.,-
CCCn1nc(C(=O)OCC(=O)N2CCCc3ccccc32)c2ccccc2c1=O,.,?,.,.,.,-31.2
CN(CCC(=O)Nc1ccc(Cl)cc1)Cc1ccccc1,.,-,-76,-,-,-
O=C(c1ccccc1)c1ccccc1NC(=O)c1cc2ccccc2oc1=O,.,-,.,.,.,-
CN(CC1CCN(CCc2cccc(F)c2)CC1)C(=O)COc1cccnc1,.,-,.,.,.,.
CNc1nc(-c2cccnc2)nc2ccccc12,.,-,.,.,.,.
Cc1ccc(NC(=O)c2sc3nc(C)nc(N4CCN(c5ccccn5)CC4)c3c2C)c(C)c1,.,-,-70,-,-,-
O=C(NCCC(=O)N1CCN(c2cccc(Cl)c2)CC1)c1ccc(Br)cc1,-,-,-75.3,-,-,-
O=C(Nc1cccc(S(=O)(=O)N2CCCCC2)c1)c1ccccc1NS(=O)(=O)c1ccc(F)cc1,32µM,-,-,-,?,-
CN1C(=O)/C(=C/c2ccc3c(c2)OCO3)N=C1c1ccccc1,-,-,-123,-,-,-
Cc1ccc(S(=O)(=O)Nc2ccc(SC(F)F)cc2)c(C)c1,?,16µM,-,-,-,-
O=C([C@H]1O[C@H](CCN2CCN(Cc3ccccc3)CC2)CC[C@@H]1O)N1CCN(c2ccc(F)cc2)CC1,.,-,.,.,.,.
Cc1cc(C(=O)CSc2nc3cc([N+](=O)[O-])ccc3o2)c(C)n1C1CC1,.,?,.,.,.,-
CC(=O)OCC1OC(c2ccccc2)C(OC(C)=O)C(OC(C)=O)C1OC(C)=O (stereo not given),-,-,-,-,-,-
CC1CC(C)(C)NC(=S)N1CCC(=O)N1CCN(c2ccccc2)CC1 (stereo not given),-,?,-,-,-,-
O=C(Oc1ccc(OC(=O)N2CCOCC2)cc1)c1ccccc1,-,-,-,-152,?,-
CCN1CCN(c2ccc(S(=O)(=O)N3CCCCC3)cc2NC(=O)Cc2ccccc2F)CC1,-,-,-,-,-,-
SMILES,ClpP mod,12-LOX inh,KCNH2 3.1 inh,KCNH2 WT inh,Chronic BCR inh,LDHA inh
O=C(NCCc1c[nH]c2ccccc12)c1ccccn1,.,-,.,.,.,-
CCOC(=O)C1=C(C)N(C)C(=O)N(C)C1c1c(F)cccc1Cl (stereo not given),.,-,.,.,.,-
CCCn1nc([N+](=O)[O-])c(C(C#N)c2nc3ccccc3o2)c(Cl)c1=O (stereo not given),-,40µM,-,-,?,-
CC1CCCCC12NC(=O)N(CC(=O)c1ccc[nH]1)C2=O (stereo not given),-,-,-,-,-,-
CC(C)C1Cc2[nH]c(=O)c(C(=O)O)cc2CO1 (stereo not given),35µM,?,-,-,-,-
CCOC(=O)c1ccccc1NC(=O)c1c(-c2ccccc2)noc1C,-,-,.,.,-,-
Cc1cccc2nc(COc3ccc4ccc(=O)oc4c3)cc(=O)n12,.,?,.,.,.,-
Cc1ccc(Nc2nc3ccc(Cl)cc3n3cnnc23)cc1F,-,-,-,-127,?,-
Cc1c(-c2ccc(F)cc2)[nH]c2ccc(CNC(=O)CCN3CCCO3)cc12,.,-,.,.,.,.
CCn1cc(S(=O)(=O)c2ccc(C)cc2C)c(=O)c2cc(F)c(N3CCCC3)cc21,32µM,-,.,.,.,-
CC(C)N1CC(O)=C(c2nc3ccccc3c(=O)[nH]2)C1=N,28µM,-,-,-,-,-
Cc1cccc(Nc2nc(-c3ccc(O)cc3O)cs2)n1,.,25µM,-,-,?,-
OC(COCc1ccc(Cl)cc1)CN1CCN(CC(O)COCc2ccc(Cl)cc2)CC1 (stereo not given),-,-,-88,-,?,-
CC(C)c1ccc(NC(=O)c2cn(C3CCCC3)c(=O)c3c2c2ccccc2n3C)cc1,-,-,.,.,.,-
COc1ccc(-c2cc(CC3(NCC(C)(C)C)COC3)no2)cc1,.,-,.,.,.,.
CC1CCc2c(sc(Nc3nc4c(F)cccc4s3)c2C(N)=O)C1 (stereo not given),?,45µM,-,-,?,-
COc1ccc(C(=O)NN/C(C)=C/C(=O)C(F)(F)C(F)(F)C(F)(F)F)cc1,3.2µM,-,-,-,?,-
Cc1noc(Cn2c(=O)c3cc4c(cc3n(CC(=O)Nc3ccc(C(C)C)cc3)c2=O)OCO4)n1,35µM,-,.,.,.,-
O=C(CSc1oc(-c2ccco2)nc1S(=O)(=O)c1ccccc1)NCC1CCCO1 (stereo not given),-,?,-,-,?,-
O=C(Nc1ccc(/C=C/c2nc3ccccc3o2)cc1)c1ccc(F)cc1,3.2µM,-,-,-,-,-
O=[N+]([O-])c1ccccc1/C=C/C=N/Nc1ccc(S(=O)(=O)Nc2ccccc2)cc1[N+](=O)[O-],.,-,.,.,.,-
CC(=O)C1=C(C)N(CC(C)C)C(=S)NC1c1ccc(Br)cc1 (stereo not given),.,39.8µM,.,.,.,.
O=C(NN1C(=O)c2cc(Br)ccc2NC1c1cc(Br)cc(Br)c1O)c1ccncc1 (stereo not given),.,50.1µM,-,-,?,-
CCC(=O)OCC(=O)Nc1cc(C)c(C)cc1[N+](=O)[O-],-,-,-,-,-,-
CN(C(=O)c1cc2ccccc2o1)C(c1cccc(F)c1)c1ccccn1 (stereo not given),.,?,.,.,.,-
SMILES,ClpP mod,12-LOX inh,KCNH2 3.1 inh,KCNH2 WT inh,Chronic BCR inh,LDHA inh
CC(C)(C)NC(=O)Cn1c(SCC(=O)NC2CC2)nc2ccccc21,.,-,-,-,-,-
CCCC[C@@H]1CNC(=S)N1CC1CCCCC1,-,50µM,-,-,-,-
Cn1c2ccccc2c2c(C(=O)N3CCN(c4ccccn4)CC3)cn(C3CCCC3)c(=O)c21,32µM,-,-,-,?,-
CC1CCCCN1CCNC(=O)c1ccc(Cn2c(SCc3ccccc3)nc3cccnc32)cc1 (stereo not given),25µM,-,.,.,.,-
COc1ccc(Br)cc1C1CC(=O)N2CN(C)CSC2=C1C#N (stereo not given),-,28µM,-,-,-,-
Cc1noc(C)c1-c1ccc(C(=O)NCC2CC2)c2occc12,-,?,.,.,.,-
CN(C)c1nc(-c2ccccc2)cc(C(F)(F)F)c1C#N,32µM,-,-,-,-,-
CCOc1ccc(-n2c(=S)sc3c(=O)n(-c4ccccc4)c(SCC(=O)O)nc32)cc1,-,-,-,-,?,-
O=C(CSc1nc2ccc(Cl)cc2[nH]1)c1ccc2c(c1)OCO2,-,11µM,-,-,-,-
